Screen size: about 1,200 compounds; fewer than 10 were called active. Calls come from the whole dose curve; as a rule, active = well fitted curve in the direction sought with a large enough effect; inconclusive = small, poorly fitted or top-dose-only effect, or another doubt; inactive = no such curve, though single readings can be large or run the other way. A selection follows.
Assay: Confirmatory qHTS assay for inhibitors of Activation Induced Cytidine Deaminase (AID): UDG signals; note: 0% is about no effect
Details: UDG coupled enzyme activity counter-screen; series mostly up to 115 µM; activity change, negative = inhibition: at the top concentration
Excerpt: Assay Provider (PI) Patricia Gearhart Ph.D.
National Institute on Aging
National Institute of Health (NIH), Bethesda, MD
Assay Provider (PI) Rahul Kohli Ph.D.
Perelman School of Medicine
University of Pennsylvania, Philadelphia, PA
Activation-Induced Deaminase (AID) is a cytosine deaminase which converts cytosine into uracil within stretches of ssDNA. The presence of uracil in DNA initiates a cascade of mutagenic DNA repair to introduce point mutations and DNA double strand breaks. Specific targeting of AID to the immunoglobulin heavy chain loci (Igh) promotes mutagenesis in the antibody variable region for somatic hypermutation (SHM) or switch regions leading to class switch recombination (CSR). However, AID also plays a role in accumulating unnecessary mutations across the genome. Mis-targeting of AID results in the initiation of tumor development and leads to greater drug resistance among cancer cells when continually expressed. To identify an AID inhibitor, a small molecule library will be screened in collaboration with NCATS core facility at NIH. To confirm biological function, inhibitors will be examined in an in vitro murine B-cell activation assay and subsequent secondary validation screens. Top molecules will be further screened to identify inhibitory efficacy against a wild type primary splenocytes assay. Using these approaches, we hope to identify a small molecule with great efficacy and low toxicity for use as a molecular probe to further characterize AID's intricacies, or even as a therapeutic.
A FRET based analysis of cytosine deamination, was developed to identify potential inhibitors of AID catalytic activity. This screen has two signal output, Read 1 evaluates the AID inhibition response. The second readout (Read 2) evaluates UDG response and is uses as a counterscreen to exclude false positive inhibitors. Inhibition in AID and inactivity in the UDG signal is the desired outcome for this assay.
SEQUENCE No. (e.g., 1, 2, 3, etc.); […] (e.g., Cells, Incubation, Reagent, etc.); VALUE; DESCRIPTION
1a; Reagent; 3 uL; [4/3x] 1 uM AID/2.67 U/mL UDG
1b; Reagent; 3 uL; 2 U/mL UDG
1c; Reagent; 3 uL; 1 uM AID
2a; Compound; 46 nL; Follow-up plates (0.64 uM - 10 mM)
2b; Control; 46 nL; ATA ([…] - 10 mM)
3; Time; 10 min; incubation at room temperature
5; Time; 4 hr; incubation at room temperature
6; Reagent; 4 uL; [2x] 250 mM NaOH
7; Time; 15 sec; centrifuge at 1000 rpm
8; Time; 30 min; incubation at room temperature
9a; Detection; fluorescence (Read 1: AID); EnVision (PerkinElmer) plate reader, 540 excitation and 590 emission filters
9b; Detection; fluorescence (Read 2: UDG); EnVision (PerkinElmer) plate reader, 560 excitation and 665 emission filters
NOTES (numbers refer to sequence above)
1a; Reagents were dispensed in a medium-binding black solid-bottom Greiner plates (789176F) using a BioRptr liquid dispenser. Dispense 3 uL of [4/3x] 1 uM AID (provided by Kohli lab) and [4/3x] 2 U/mL UDG (NEB M0280L) into columns 1, 2, 5 to 48.
1b; Dispense 3 uL of [4/3x] 2 U/mL UDG into column 3.
1c; Dispense 3 uL of [4/3x] 1 uM AID into column 4.
2a; Compound (7-points [uM]: 0.64; 3.2; 16; 80; 400; 2,000; 10,000; […]) double pin-transferred (Dip Factor = 2) using the Kalypsys (Wako USA) pintool equipped with a 1536 pinhead for a final concentration range of 7.32 nM - 114 uM.
2b; 10 mM Aurintricarboxylic Acid (Sigma A1895) (ATA, 8-point, n = 2, 1:2.5 dilution in column 2) double pin-transferred (Dip Factor = 2) using the Kalypsys (Wako USA) pintool equipped with a 1536 pinhead for a [final] range of 186 nM - 114 uM.
3; Room temperature incubation.
4; Dispense 1 uL of substrate mixture from the Kohli lab [4x] […] DJC20 and [4x] 250 nM DJC23 into columns 1 to 48 .
5; Room temperature incubation.
6; Dispense 4 uL of substrate mixture [2x] 250 mM NaOH into columns 1 to 48.
7; Centrifugation step to remove bubbles.
8; Room temperature incubation
9a; Fluorescence signal (column label AID) was read using the EnVision plate reader. […]

SMILES | activity change, negative = inhibition
O=S(=O)(NCCc1nnc2ccc(SCc3ccc(Cl)cc3Cl)nn12)c1ccccc1 | -1.19% (inactive)
COc1ccc(-c2cc3ncc(C(=O)c4cc([N+](=O)[O-])ccc4O)cn3n2)cc1 | 4.06% (inactive)
Cc1c(C(=O)N(C)c2ccccc2)sc2nc(-c3ccc(F)cc3)cn12 | -7.95% (inactive)
CCOc1ccc2nc(Cl)c(C3CC(c4ccc(C)cc4)=NN3C(=O)CCC(=O)O)cc2c1 (stereo not given) | 4.17% (inactive)
COc1ccccc1-c1nn(CCC(=O)Nc2ccc(C)cc2)c2nc(C)cc(C)c12 | -6.55% (inactive)
Cc1ccc(C)c(N2CCN(C(=O)c3cnn(C(C)(C)C)c3C3CCN(C(=O)OC(C)(C)C)CC3)CC2)c1 | -6.07% (inactive)
COc1cc2c(cc1OC)C(COc1ccc(F)cc1)N(C(=O)c1cccc(F)c1)CC2 (stereo not given) | -11.3% (inactive)
COc1ccc(OC)c(NC(=O)Cn2c(=O)cc(-c3ccccc3)c3c(C)nn(C)c32)c1 | 7.45% (inactive)
Cc1nc2c(C(=O)NCc3ccccc3)c[nH]n2c(=O)c1Cc1ccccc1Cl | 4.49% (inactive)
CCCCCSc1nnc2c(n1)OC(CC)Nc1ccc(Br)cc1-2 (stereo not given) | 6.46% (inactive)
CCCCN(CCCC)C(=O)c1cc2c(=O)n3cccc(C)c3nc2s1 | -1.48% (inactive)
CCOc1ccc(C(=O)/C=C/c2cn(CC(O)CN3CCCCCC3)c3ccccc23)cc1 (stereo not given) | -4.79% (inactive)
CCCc1nc2ccccc2n2c(-c3ccccc3)c3c(=O)n(C)c(=O)n(C)c3c12 | -2.27% (inactive)
CCCN1CCN(CCCNC(=O)c2cc3c(Cl)nc4ccccc4c3s2)CC1 | 12.3% (inactive)
COc1ccc(CSc2nc3ccncc3n2Cc2nc(-c3ccc(OC)c(OC)c3)oc2C)cc1 | 3.79% (inactive)
COc1ccc(Cn2cc(C(=O)c3ccc(C)c(C)c3)c(=O)c3ccccc32)cc1 | -4.47% (inactive)
Cc1ccccc1NC(=O)c1c(NC(=O)C(F)(F)F)sc2c1CCCCC2 | 6.21% (inactive)
O=S1(=O)c2ccccc2N(Cc2ccc(Cl)cc2)c2ccccc21 | 3.98% (inactive)
Cc1cccc(Cn2c(SCc3ccc(C(=O)N4CCCCCC4)cc3)nc3ccncc32)c1 | 1.99% (inactive)
COCCc1nn2c(=O)cc(COC(=O)c3ccc(C(C)(C)C)cc3)nc2s1 | 6.29% (inactive)
CCN(c1cccc(C)c1)S(=O)(=O)c1nnc(NC(=O)c2ccccc2Cl)s1 | 0.737% (inactive)
COc1ccccc1N1CCN(C(=O)c2cc3c(-c4ccccc4F)nn(C)c3s2)CC1 | -3.23% (inactive)
CCOc1cccc(C(=O)N(Cc2ccc(F)cc2)Cc2ccco2)c1 | -7.98% (inactive)
CCOc1ccc(CCNc2ncnc3onc(-c4ccc(Cl)cc4)c23)cc1OCC | -4.41% (inactive)
Cc1cc(OCCCSc2nc(-c3ccc(C(C)(C)C)cc3)nc3cc(=O)[nH]n23)ccc1Cl | -3.24% (inactive)
CCOc1ccc(Nc2c(S(=O)(=O)c3ccc(C)cc3)cnc3ccc(OC)cc23)cc1 | -6.81% (inactive)
CCn1cc2nc(SCc3cccc(C(F)(F)F)c3)n(CCc3ccccc3)c(=O)c2n1 | -6.4% (inactive)
CCCCOc1ccc(C(=O)Nc2ccc(S(=O)(=O)Nc3nc(C)cc(C)n3)cc2)cc1 | 5.37% (inactive)
O=C(O)c1c(-c2ccccc2)oc2ccc(OCc3c(F)cccc3Cl)cc12 | -5.79% (inactive)
O=C1c2ccccc2C(=O)C1(c1ccccc1)N1CCN(c2cccc(C(F)(F)F)c2)CC1 | 4.62% (inactive)

From PubChem BioAssay AID1347431 (National Center for Advancing Translational Sciences (NCATS), 2020)
